Growth data for nine compounds are collected here from PubChem BioAssay (NCI).

Test in all cases: NCI-60 one-dose screen, 48 h (100 = growth as untreated, 0 = no growth, -100 = all killed)
Settings in all cases: 10 µM unless noted

Test [1] relates to NCI-H23 lung.
Test [2] relates to NCI-H226 lung.
Test [3] deals with NCI-H322M lung.
Test [4] concerns HOP-62 NSCLC.
The test system of test [5] is NCI-H460 lung.
In test [6] the test system is HOP-92 NSCLC.
Test [7] deals with NCI-H522 lung.
Test [8] deals with A549/ATCC NSCLC.
Test [9] deals with 786-0 renal.
Test [10] has as its system COLO 205 colon.
For test [11], the system named is DU-145 prostate.
Test [12] has as its system MALME-3M melanoma.
Test [13] has as its system MDA-MB-231 breast.
The subject of test [14] is RXF 393 renal.
Test [15] concerns SF-268 CNS.
Test [16] deals with SF-295 CNS.
In test [17] the test system is SF-539 CNS.
Test [18] has as its system UACC-257 melanoma.
Test [19] concerns M14 melanoma.
The test system of test [20] is K-562 leukemia.

The panel holds about 83,000 compounds, 20% with a hit somewhere; the sample as a whole holds those more often.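 The endpoint reported here, percent growth, reads 100 for growth as untreated, 0 for no net growth and -100 for all cells dead.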 Unmarked numbers belong to inactive results. Active and inactive are the calls of the source. Rule for the calls: active = growth percent below 10; inactive = the rest.

As for `O=C1OC(=O)C2C1CC=CC2c1ccccc1` (stereo unspecified), the growth in test [1] was 84.7%; in test [2] it was 90.6%; in [3], 102%; in test [4], 78.8%; in test [5], 75.5%; in test [6] it was 85.3%. For the same compound, the growth in test [7] is 93.6%; in test [8] it was 88%; in test [9], 94.9%; in [10], 93.7%; in test [11], 94%; in test [12], 78.8%. The growth in test [13] was 93.7%; in [14] it was 102%; in test [15], 91.1%; in [16], 95.8%; in test [17], 88.3%; in test [18], 107%. In test [19], the growth is 97.4%.
For the compound `CC(=O)OCCCCCNc1ccccc1`, the growth is 101% in test [1]; 104% in [2]; 106% in test [3]; 102% in test [4]; 118% in test [5]; 109% in test [6]. Moreover, the growth in test [7] was 95.1%; in [8], 101%; in test [9], 101%; in test [10], 107%; in test [11], 106%; in test [12] it was 103%. In addition, the growth was 98% in [13]; 123% in [14]; 99.4% in test [15]; 110% in test [16]; 94.2% in test [17]; 110% in test [18]. In test [19], the growth was 113%.
As to `Clc1ccc2c(c1)c(-c1ccccc1)nc1nncn12`, the growth was 98.6% in [1]; 114% in test [2]; 114% in [3]; 105% in [4]; 117% in [5]; 119% in [6]. In addition, the growth in test [7] is 93.1%; in test [8], 106%; in test [9], 94.2%; in [11], 112%; in test [20] it was 119%; in [12], 113%. Also, the growth in test [13] is 119%; in test [14], 135%; in test [15], 95.6%; in [16], 101%; in test [17], 95.1%; in test [18], 115%. The growth in [19] is 110%.
Consider `O=C(O)c1cn(C2CC2)c2cc(N3CCN(C(=O)C[n+]4cccc5ccccc54)CC3)c(F)cc2c1=O`, for which the growth in test [1] was 84.4%; in test [2] it was 101%; in test [3], 102%; in [4], 98.9%; in [5], 96.6%; in [6] it was 95.5%. Also, the growth in [7] was -90% (active); in test [8], 98.7%; in test [9], 48.5%; in test [10], 34.5%; in [11], 91.7%; in test [12], -41.7% (active). Besides, the growth in test [13] is 99.8%; in [15], 68.2%; in test [16], 107%; in test [17], 69.1%; in [18], 82.3%; in test [19] it was 64.8%.
Turning to `CC1=CC[C@@H]2CC[C@]3(C)[C@H](CC[C@@H]4[C@@]5(C)CCCNC(C)(C)[C@@H]5CC[C@]43C)[C@H]2[C@@H]1C`, the growth in test [1] is 63.1%; in test [2], 107%; in [3] it was 20.7%; in [4], 105%; in test [5], -70.4% (active); in [6], 23.8%. Also, the growth was 96.1% in test [7]; -14% (active) in [8]; -72.5% (active) in test [9]; -93.5% (active) in test [10]; -7.26% (active) in test [11]; 3.21% (active) in test [12]. Moreover, the growth in [13] was -7.94% (active); in test [15], 40.2%; in [16], -35.2% (active); in [17], 77.5%; in test [18] it was 76.7%; in test [19], 15.5%.
As to `O=C1Nc2ccccc2/C1=N/c1nc(-c2ccc(Cl)cc2)cs1`, the growth in [1] is 75%; in test [2], 64.2%; in test [3], 92.6%; in test [4], 56%; in test [5], 67.7%; in test [6], 51.5%. The growth was 50.1% in test [7]; 49.4% in test [8]; 75.6% in test [9]; 75.3% in test [11]; 48.5% in test [20]; 81.4% in test [12]. The growth in test [13] is 67.8%; in test [14], 64.7%; in test [15], 54.1%; in [16] it was 81.5%; in test [17], 84.5%; in test [18] it was 48.9%. Further, the growth in [19] is 67.8%.
For `O=C(O)/C=C\C(=O)N1C/C(=C\c2ccccc2Cl)C(=O)/C(=C/c2ccccc2Cl)C1`, the growth in test [1] was -24.9% (active); in [2], -85% (active); in [3], 4.69% (active); in [4], -24% (active); in test [5], -40.9% (active); in test [6], 2.77% (active). The growth is -87.2% (active) in [7]; 7.96% (active) in test [8]; -67.4% (active) in test [10]; -34.2% (active) in test [11]; 8.25% (active) in test [20]; 2.25% (active) in test [12]. Also, the growth in [13] was -15.4% (active); in test [14] it was -95.8% (active); in test [15] it was -33.7% (active); in test [16] it was -13% (active); in test [17] it was -20.9% (active); in test [18] it was 67.3%. Further, in test [19], the growth is 12%.
As to `COc1cc(C2CC(c3cccc(Nc4ccncc4)c3)=NN2C(C)=O)cc(OC)c1OC` (stereo unspecified), the growth is 104% in test [1]; 96.8% in test [2]; 102% in test [3]; 91.1% in test [4]; 103% in test [5]; 70.1% in test [6]. Also, the growth in test [7] was 77.9%; in test [8], 98.5%; in test [9], 88%; in test [11], 107%; in test [20], 34.7%; in [12], 80%. For the same compound, the growth in [13] is 92.8%; in [15], 94.4%; in test [16], 94.9%; in test [17], 89.1%; in test [18], 91.5%.
Turning to `CCN(CC)CCCC(C)Nc1c2c(nc3ccc(OC)cc13)CCCC2` (stereo unspecified), the growth in [1] was 87.7%; in test [2] it was 97.3%; in test [3], 90.6%; in test [4], 87.6%; in [5] it was 92.7%; in [6] it was 84.2%. The growth in test [7] was 112%; in test [8], 108%; in [9] it was 90.2%; in test [11], 111%; in [20] it was 79.9%; in test [12] it was 118%. Moreover, the growth in test [13] was 79.8%; in [15] it was 86.2%; in test [16], 78%; in [17] it was 89.8%; in [18] it was 112%; in [19], 100%.
